Several values for one entry are separate records, joined by “and”; a condition that tells them apart may be missing. Identical values can stand only once. Results filed as inconclusive are left out. Where a call stands in place of a potency, no number is given. Some compounds were tested as several samples or in several runs, with calls that do not always agree. Activity calls are given as the source filed them. The call rests on the fitted dose curve; in most records, active means well fitted cell-killing curve with a large enough effect in the repeat runs; inconclusive means weak or mixed curves, or effect the other way; inactive means no such curve, though single readings can be large or run the other way.
Test: Caspase-3/7 induction in CHO-K1 cells by small molecules, qHTS cell viability counter screen (AID 1346979); further: nearly all actives have a fitted effect of over 35% in size
Settings: CellTiter-Fluor fluorescence, 17 h; series mostly up to 92.4 µM
From the text: National Center for Advancing Translational Sciences [NCATS]
NIH Chemical Genomics Center [NCGC]
U.S. Environmental Protection Agency [EPA]
National Institutes of Environmental Health Sciences [NIEHS]
National Toxicology Program [NTP]
U.S. Food and Drug Administration [FDA]
Apoptosis is a process of programmed cell death and plays a central role in the development of multicellular organisms. It is a highly regulated process and induces cell death by activating caspases, which are the members of cysteine aspartic acid-specific protease (caspase) family. Caspases involved in apoptosis are classified by their mechanism of action as initiator caspases (caspase-2, -8, -9 and -10) and executioner caspases (caspase-3, -6, and -7). Inhibition of apoptosis results in number of cancers, autoimmune diseases, inflammatory diseases and viral infection. To identify small molecule compounds that induce apoptosis, a homogeneous, luminescent Caspase-Glo 3/7 assay was used. Wild type CHO-K1 cells were used to screen Tox21 libraries for identifying caspase-3/7 activity inducers. Also cytotoxicity of the compounds was tested in parallel by measuring the cell viability using CellTiter-Fluor assay system in the same wells.
Tox21 Assay Protocol Summary:
CHO-K1 cells were dispensed at 1,500 per well in 5uL of culture medium into white solid bottom 1536-well plates (Corning Life Sciences, Corning, NY) using a Multidrop Combi (Thermo Scientific, Waltham, MA) dispenser. The assay plates were incubated at 37 C and 5% CO2 for 5hr, and then 23nL of compounds dissolved in DMSO and positive control were transferred using a Pintool station (Wako, San Diego, CA). The assay plates were incubated at 37C and 5% CO2 for 17hr. For cytotoxicity read, after 16hr incubation at 37C, 1uL CellTiter-Fluor reagent (Promega Corporation, Madison, WI) was added to each well of the assay plates using Flying Reagent Dispenser (FRD, Aurora Discovery, San Diego, CA). After 1hr incubation at 37C and 5% CO2, the fluorescence signal was quantified using a ViewLux plate reader (PerkinElmer, Shelton, CT).
Potency means the concentration at half of the fitted maximal effect.

SMILES | Potency
CC(C)(C)c1cc(Cc2cc(C(C)(C)C)c(O)c(C(C)(C)C)c2)cc(C(C)(C)C)c1O | inactive
CC(C)CCCCCCCOC(=O)CCCCC(=O)OCCCCCCCC(C)C | inactive
CCCCCCCC=O | inactive
CC1(C)CC(N)CC(C)(CN)C1 (stereo not given) | inactive
CNC(=O)Oc1ccc2c(c1)[C@]1(C)CCN(C)[C@@H]1N2C | inactive
CN(C)c1ccc(O)c2c1C[C@H]1C[C@H]3[C@H](N(C)C)C(=O)C(C(N)=O)=C(O)[C@@]3(O)C(=O)C1=C2O | 68.6 µM (active) and 29.8 µM (active)
C=C(C)C(=O)OCC(C)C | 12.4 µM (active) and inactive
CC(C)OP(=O)(CP(=O)(OC(C)C)OC(C)C)OC(C)C | inactive
COc1cc(OC)c(C(=O)CCCN2CCCC2)c(OC)c1 | inactive
NCCCCCCN | 2.75 µM (active) and 19.3 µM (active)
CCOC(=O)c1ccc(N)cc1 | inactive
NCCNCCN | inactive
CCNc1cccc(C)c1 | inactive
C=C(C)CNCC | inactive
CCCCCCCCCCCCCCCCO | inactive
CCCCOC(=O)c1ccc(N)cc1 | inactive
CC(=O)OCc1ccccc1 | inactive
OC1C(O)C(O)C(O)C(O)C1O (stereo not given) | inactive
Brc1ccc(Br)c(Br)c1 | inactive
CC(=O)OC1CC(C)OC(C)O1 (stereo not given) | inactive

SMILES | Potency
CCCCCC(=O)O | inactive
CC(CCO)CC(C)(C)C (stereo not given) | inactive
CCCCC(C=O)CC (stereo not given) | inactive
CC(C)c1cccc(C(C)C)c1 | inactive
NCCN1CCNCC1 | inactive
COc1ccccc1OCC(O)CO (stereo not given) | inactive
OCc1ccccc1 | inactive
Nc1ccc(Cl)c(N)c1 | inactive
CCCOC(=O)c1ccccc1 | inactive
COc1ccc([N+](=O)[O-])cc1N | inactive
O=S(=O)(O)c1ccc(N=Nc2c(O)ccc3cc(S(=O)(=O)O)ccc23)cc1 | 54.7 µM (active) and 27.3 µM (active)
CCNC(=S)NCC | inactive
CCO[Si](CCC#N)(OCC)OCC | inactive
O=C1c2ccccc2CCc2ccccc21 | inactive
O=C1CCCC1 | inactive
COc1ccc(OC)cc1 | inactive
CC(=O)CCC=C(C)C | inactive
N#Cc1ccccc1 | inactive
OCc1cccc(Oc2ccccc2)c1 | inactive
CN1C(=O)CC[C@H]1c1cccnc1 | inactive

— PubChem BioAssay (Tox21)
